Screening results deposited in PubChem BioAssay by National Center for Advancing Translational Sciences (NCATS).
TRPV1 ag = agonists of human vanilloid receptor 1 (TRPV1). TRPV1-expressing cells, Fluo-8 calcium influx, agonist mode. hit rate 0.19% among 320,000. Q8NER1. activation, % at 8.33 µM; in the data active = activation above about 80%; inconclusive = between about 30% and that limit; note: 0% is about no effect
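Cells expressing TRPV1 were dye-loaded with Fluo-8 and read kinetically: 10 s baseline, 3 min after compound (agonist portion), then 2 min after EC20 capsaicin (allosteric enhancer portion). Calcium-bound dye fluorescence at 480/520 nm.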
hERG WT inh = KCNH2 (human, wildtype) channel inhibition. activity change, % at 1.84 µM. Q12809. hit rate 0.37% among 340,000. U2OS, BacMam KCNH2, thallium flux FluxOr; stronger effect = lower value. AID 720551;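 active = maximum activity change below -70%; inconclusive = maximum activity change between -70% and -50%; inactive = maximum activity change above -50%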; note: % is set by controls: 0 for no effect and ±100 for the full control effect
Target sequence (Q12809 whole entry, looked up): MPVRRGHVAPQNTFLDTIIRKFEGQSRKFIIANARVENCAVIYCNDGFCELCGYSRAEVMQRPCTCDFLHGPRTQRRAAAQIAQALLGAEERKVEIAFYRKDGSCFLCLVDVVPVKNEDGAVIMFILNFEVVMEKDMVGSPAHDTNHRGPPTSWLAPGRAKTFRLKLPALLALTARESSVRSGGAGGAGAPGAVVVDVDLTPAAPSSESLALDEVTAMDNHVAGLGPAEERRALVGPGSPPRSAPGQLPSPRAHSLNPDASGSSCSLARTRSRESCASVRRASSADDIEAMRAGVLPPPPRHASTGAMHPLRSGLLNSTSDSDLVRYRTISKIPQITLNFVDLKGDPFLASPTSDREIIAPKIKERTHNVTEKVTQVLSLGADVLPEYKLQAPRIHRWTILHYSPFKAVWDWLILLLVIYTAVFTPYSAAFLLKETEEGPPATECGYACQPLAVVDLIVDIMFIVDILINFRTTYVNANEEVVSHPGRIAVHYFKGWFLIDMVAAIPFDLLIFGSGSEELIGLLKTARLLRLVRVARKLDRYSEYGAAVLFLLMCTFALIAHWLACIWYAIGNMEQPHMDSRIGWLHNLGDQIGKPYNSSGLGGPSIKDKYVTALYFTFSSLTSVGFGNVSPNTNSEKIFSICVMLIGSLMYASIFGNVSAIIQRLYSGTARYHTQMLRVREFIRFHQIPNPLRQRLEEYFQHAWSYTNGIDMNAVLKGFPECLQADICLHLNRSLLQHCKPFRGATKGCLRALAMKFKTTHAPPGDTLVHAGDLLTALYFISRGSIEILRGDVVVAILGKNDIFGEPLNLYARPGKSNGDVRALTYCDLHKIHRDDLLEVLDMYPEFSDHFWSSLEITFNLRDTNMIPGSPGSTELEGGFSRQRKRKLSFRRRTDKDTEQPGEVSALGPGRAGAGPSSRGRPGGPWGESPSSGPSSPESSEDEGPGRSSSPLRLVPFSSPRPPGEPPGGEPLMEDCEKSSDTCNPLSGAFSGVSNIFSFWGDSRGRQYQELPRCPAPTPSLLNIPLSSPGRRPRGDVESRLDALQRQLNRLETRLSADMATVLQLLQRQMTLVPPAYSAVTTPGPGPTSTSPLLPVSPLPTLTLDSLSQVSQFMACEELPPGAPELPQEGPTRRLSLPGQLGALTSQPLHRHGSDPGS
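U2OS cells were transduced with wild-type KCNH2 virus (2.03 x 10^8 / mL) for 4 h at room temperature, then cultured overnight at 37 C. Thallium flux was read with FluxOr dye. Rate constants were normalized to DMSO controls.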
TRPV1 PAM = human TRPV1 potentiation | Q8NER1 | TRPV1-expressing cells, Fluo-8 calcium influx, capsaicin EC20 potentiation | potentiation, % at 8.33 µM | hit rate 0.02% among 320,000 | AID 540277; in the data active = potentiation above about 80%; inconclusive = between about 30% and that limit; note: 0% is about no effect
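TRPV1-expressing cells were cultured overnight at 35.5C and loaded with Fluo-8 calcium dye for 40 to 90 min at room temperature. After a 10 s baseline, compound was added and calcium influx was read kinetically for 3 min (ex 480/em 520 nm).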
KCNH2 3.1 inh = blocks the human KCNH2 3.1 channel isoform; activity change, % (tested at about 1.8 µM); U2OS KCNH2 3.1, thallium flux FluxOr; stronger effect = lower value; hit rate 0.95% among 340,000; AID 720553;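 active = maximum activity change below -70%; inconclusive = maximum activity change from -70% to -50%; inactive = maximum activity change above -50%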;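 note: thallium influx rate constant from kinetic fluorescence after stimulation buffer; % is set by controls: 0 for no effect and ±100 for the full control effect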
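Steps: virus added to U2OS suspension (4 h, RT, dark); medium with 10% FBS added, cells plated, 37 C overnight; FluxOr/Red40 loading buffer 45 min RT; stimulation buffer, 2 min kinetic read; rate constant normalized.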
Numbers without * were called inactive; ? = inconclusive; / = no result given; ! = not active in a repeat. The list is not random: actives were taken first. Their share in the collection is about 1.2%.

SMILES	TRPV1 ag	hERG WT inh	TRPV1 PAM	KCNH2 3.1 inh
CCOc1ccccc1NC(=O)Cn1nnc(C(=O)Nc2ccc(C)cc2)c1N	-1	-127*	20	-7
O=C(NCCCN1CCN(CCCNC(=O)c2cccc(Cl)c2)CC1)c1cccc(Cl)c1	-1	-100*	2	-89*
CCOC(=O)C1C(=O)C(=O)N(C2CCCCC2)C1C(=O)OCC (stereo not drawn)	/	2	/	-10
O=S1(=O)CC2N=C(N(Cc3ccc(F)cc3Cl)c3ccccc3F)SC2C1 (stereo not drawn)	4	-90*	-6	-11
O=C(NC(=S)Nc1ccc(CN2CCOCC2)cc1)c1ccco1	1	-3	-4	-9
CC(C)CN1CCC(=O)N([C@H](CSc2ccccc2)Cc2ccccc2)CC1	?	-1	-10	-101*
Cc1coc2c(C)c3oc(=O)c(CCC(=O)NCCCN4CCOCC4)c(C)c3cc12	-2	0	-7	11
COc1ccccc1NC(=S)NCCc1c[nH]c2ccccc12	26	6	-16	-8
CCOC(=O)NC(=O)CSc1nc2ccc(C)cc2[nH]1	-1	2	-9	-116*
COc1ccc(CNC(=O)COC(=O)c2cc(C)nc3ccccc23)cc1	/	1	/	2
O=C(C1CCCN1S(=O)(=O)c1cccc2nsnc12)N1CCN(c2ccc(F)cc2)CC1 (stereo not drawn)	0	36	-11	-74*
CCCC[C@@H](CNC)NC[C@H](Cc1ccc(O)cc1)NCCc1ccc(OCC)cc1	4	-24	10	-71*
C=CCN(C(=O)CSc1nc2ccsc2c(=O)n1Cc1ccccn1)c1ccccc1	-4	-9	8	-91*
O=S(=O)(c1ccc(NC(=S)NN=Cc2ccccc2O)cc1)N1CCCCC1	/	12	/	-7
CCCCNc1c(-c2ccc(OC)c(SC3CCCCC3)c2)nc2ccc(C)cn12	/	4	/	-41
CCc1cc2cc(C)cc(C)c2[nH]c1=S	4	-1	22	-96*
CSc1nc(N)nc2c1ncn2CC(=O)N1CCN(c2ccccn2)CC1	/	-5	/	6
Oc1ccc(Br)cc1C1C=C(c2ccc3c(c2)OCO3)NC(c2c(F)cccc2Cl)N1 (stereo not drawn)	4	/	21	/
COc1cc(N)c2ncsc2c1	/	10	/	-3
N#C/C(=C/c1ccc2c(c1)OCO2)C(=O)NCCc1c[nH]c2ccccc12	11	-10	9	-74*
CN1CCC(=O)N([C@H](CSc2ccc(Br)cc2)c2ccccc2)CC1	17	-7	7	-98*
Cc1nc(Cl)sc1C(=O)Nc1ccc(C(C)(C)C)cc1	80*	-17	-2	-6
Cn1c2c(c(=O)n(C)c1=O)C(c1ccccc1Cl)C(C#N)=C(N)O2 (stereo not drawn)	-2	0	14	-105*
CC(C)(C)C(=O)CSc1ccc(S(=O)(=O)N2CCN(Cc3ccccc3)CC2)cn1	11	-11	-3	-10
Cc1ccc(C(=O)N/C(=C\c2ccccc2)C(=O)NCCCn2ccnc2)cc1	-1	-125*	6	-105*
SMILES	TRPV1 ag	hERG WT inh	TRPV1 PAM	KCNH2 3.1 inh
CCOc1ccc(CN2CCN(Cc3cccn3-c3cccnc3)CC2CCO)cc1 (stereo not drawn)	3	-46	-8	9
Cc1ccccc1-n1nnnc1SCC(=O)c1c(N)n(C2CC2)c(=O)[nH]c1=O	4	5	7	3
CCNS(=O)(=O)c1ccc(CCC(=O)NCCC2=CCCCC2)cc1	2	-243*	-30	-45
O=C(NCCc1ccccc1)c1cccc(S(=O)(=O)NCc2ccccc2)c1	3	-4	8	0
Cc1cc2c(c(C#N)c1C)NC=NC2C (stereo not drawn)	/	1	/	2
O=C(NCCc1nc2ccccc2[nH]1)/C(=C/c1ccc2c(c1)OCO2)NC(=O)c1ccccc1Cl	24	?	-7	-77*
O=C(CCC(=O)c1ccc(F)cc1)OCc1nnc(-c2ccc([N+](=O)[O-])cc2)o1	2	-8	-5	-17
CC1CCCCN1CCCNC(=O)C1CCN(c2nnc(-n3cccc3)s2)CC1 (stereo not drawn)	-1	23	?	-201*
CCN1CCN(Cc2ccc(NC(=O)c3ccc(C)c(NC(=O)C(=O)c4c[nH]c5ccccc45)c3)cc2C(F)(F)F)CC1	-2	-132*!	4	0
COc1ccc(CC(O)CC2c3c(cc4c(c3OC)OCO4)CCN2C)cc1 (stereo not drawn)	1	-1	4	-97*
Cc1cc(O)c2c(c1)CC1C3CCC4CC(=O)CCC4(C)C3CC(=O)C21C (stereo not drawn)	/	6	/	-1
O=C(NCc1ccccc1)c1onc(CSc2ccc(F)cc2)c1C(=O)NCCCN1CCOCC1	5	?	21	-81*
CCOc1cccc2cc(C(=O)Nc3cc(C)on3)c(=O)oc12	-1	0	0	-77*
FC(F)Oc1ccc(NC(=S)NNc2ccnc3cc(Cl)ccc23)cc1	5	?	-8	-81*
O=c1[nH]c(COc2ccccc2)nc2ccccc12	4	-3	?	-2
COc1cc(NS(=O)(=O)c2ccc(NC(=S)NC(=O)CC(C)C)cc2)nc(OC)n1	-2	-118*	27	-31
CCc1ccc(CN2CCC(n3nccc3NC(=O)c3ccccc3Cl)CC2)cc1	-3	-97*	-2	-103*
S=c1[nH]c(-c2ccc(Cl)cc2)cs1	-4	-7	11	-3
Nc1ccc(C(=O)N2CCN(S(=O)(=O)c3ccc4c(c3)OCCCO4)CC2)cc1[N+](=O)[O-]	-1	-2	-1	-5
C[C@H](O)[C@@H]1C(=O)N2CCc3c([nH]c4ccccc34)[C@@H]2C[C@@H]1N(C)Cc1ccc2c(c1)OCO2	/	-11	/	-18
CCn1nc(CC(C)C)cc1C(=O)N1CCCC(Nc2ccc(F)cc2)C1 (stereo not drawn)	?	-1	-27	-4
CCNC(=S)N1CCN(c2nc(CC)nc3sc4c(c23)CCCC4)CC1	83*	-8	5	-6
CCOC(=O)N1CCc2c(sc(NC(=O)CN3CCN(C)CC3)c2C(=O)Nc2ccccc2)C1	?	?	-19	-97*
O=C(N/C=N/O)C1=NOC(CNc2ncc(C(F)(F)F)cc2Cl)C1 (stereo not drawn)	?	-5	-8	2
C=CCc1cccc2cc(C(=O)Nc3cccc(C(=O)O)c3)c(=O)oc12	-2	6	-2	-2
SMILES	TRPV1 ag	hERG WT inh	TRPV1 PAM	KCNH2 3.1 inh
Cc1cc(C)c2c(CN3CCCCC3)cc(=O)oc2c1	6	6	-1	3
Cc1nn(-c2ccccc2)c(N2CCCC2)c1/C=C1\N=C(c2ccc(OC(C)C)cc2)OC1=O	0	-4	6	-75*
OCC1(Cc2ccc(Cl)cc2)CCN(CCCc2ccccc2)CC1	2	?	-2	-89*
CCCCOc1ccc(C(=O)Nc2ccncc2)cc1	93*	8	-7	-3
CCN(CC)CCNc1c(C)cc(CO)c(Cl)c1C	/	1	/	6
COc1cc(OC)c(-c2c3cc(O)c(=O)cc-3oc3cc(O)c(O)cc23)cc1OC	104*	-20	-13	-1
